In the supplement of paper PMC8877412 one finds cell viability data, which are given here for seven molecules.

The structures appear in SMILES notation. Structures can show the parent of a compound that is named as a salt. ± gives the uncertainty stated by the source.

For the assay, the system named is NCC-PMP1-C1. As to the kind of experiment: cell viability relative to DMSO control; higher = less growth inhibition. The note with it: 10 µM; 72 h. As for the experimental part: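 NCC-PMP1-C1 pseudomyxoma peritonei cells were seeded in 384-well plates coated with Matrigel and MEF (1e4 cells). Viability was read after 72 h by CCK-8 and expressed as % of the DMSO control, mean ± SD of duplicates.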
A word on the cell viability: it is a read-out of living cells in per cent, often relative to untreated cells. For the molecule `Cc1nc(NC(=O)N2CCC[C@H]2C(N)=O)sc1-c1ccnc(C(C)(C)C(F)(F)F)c1` [Alpelisib], the cell viability was found to be 56.6 ± 3%.

As to `C/C=C1\NC(=O)[C@H]2CSSCC/C=C/[C@H](CC(=O)N[C@H](C(C)C)C(=O)N2)OC(=O)[C@H](C(C)C)NC1=O` [Romidepsin (FK228, Depsipeptide)], the cell viability is 22.2 ± 22%.

Take `CCOC(=O)[C@H](CCc1ccccc1)N[C@H]1CS[C@H](c2cccs2)CN(CC(=O)O)C1=O` [Temocapril HCl]: the cell viability is 84.76 ± 0.83%.

Turning to `COc1ccc2c(c1OC)C(=O)O[C@@H]2[C@H]1c2c(cc3c(c2OC)OCO3)CCN1C` [Noscapine HCl], the cell viability amounted to 90.5 ± 4.2%.

Turning to `COc1cccc2c1C(=O)c1c(O)c3c(c(O)c1C2=O)C[C@@](O)(C(=O)CO)C[C@@H]3O[C@H]1C[C@H](N)[C@H](O)[C@H](C)O1` [Doxorubicin (Adriamycin)], the cell viability is 3.06 ± 0.067%.

Turning to `COc1cc2c(Oc3ccc(NC(=O)C4(C(=O)Nc5ccc(F)cc5)CC4)cc3F)ccnc2cc1OCCCN1CCOCC1`, the cell viability was 2.42 ± 1%.

`N=C(N)NC(=N)N1CCOCC1` [Moroxydine HCl]: the cell viability was found to be 104 ± 11%.
